# “And” between values parts separate entries of the source, which are not always exact repeats. Identical values can stand only once. Compounds without any hit were thinned out: in the full panel of roughly 83,000, 20% have a hit.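 In brief: 96-well plates, 48 h treatment, single concentration, percent growth endpoint.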 The source made the active and inactive calls. Rule for the calls: active = growth percent below 10; inactive = the rest.
# Assays:
# Assay in all cases: NCI-60 one-dose screen, 48 h (100 = growth as untreated, 0 = no growth, -100 = all killed)
# NCI-H23 lung = tested on: NCI-H23 lung
# NCI-H226 lung = tested on: NCI-H226 lung
# NCI-H322M lung = tested on: NCI-H322M lung
# HOP-62 NSCLC = tested on: HOP-62 NSCLC
# NCI-H460 lung = conditions: 10 µM unless noted
# HOP-92 NSCLC = tested on: HOP-92 NSCLC
# NCI-H522 lung = tested on: NCI-H522 lung
# A549/ATCC NSCLC = tested on: A549/ATCC NSCLC
# 786-0 renal = tested on: 786-0 renal
# COLO 205 colon = tested on: COLO 205 colon
# DU-145 prostate = tested on: DU-145 prostate
# K-562 leukemia = conditions: 10 µM unless noted
# MALME-3M melanoma = tested on: MALME-3M melanoma
# MDA-MB-231 breast = tested on: MDA-MB-231 breast
# RXF 393 renal = tested on: RXF 393 renal
# SF-268 CNS = tested on: SF-268 CNS
# SF-295 CNS = tested on: SF-295 CNS
# SF-539 CNS = tested on: SF-539 CNS
# UACC-257 melanoma = tested on: UACC-257 melanoma
# M14 melanoma = tested on: M14 melanoma
structure (smiles),measurement,setting,value
COc1ccc(C(=O)c2c(N)c(C#N)cn2-c2ccc([N+](=O)[O-])cc2)cc1,growth,NCI-H23 lung; 10 µM unless noted,103% (inactive)
same,growth,NCI-H226 lung; 10 µM unless noted,102% (inactive)
same,growth,NCI-H322M lung; 10 µM unless noted,100% (inactive)
same,growth,HOP-62 NSCLC; 10 µM unless noted,83.4% (inactive)
same,growth,NCI-H460 lung,108% (inactive)
same,growth,HOP-92 NSCLC; 10 µM unless noted,102% (inactive)
same,growth,NCI-H522 lung; 10 µM unless noted,85.1% (inactive)
same,growth,A549/ATCC NSCLC; 10 µM unless noted,103% (inactive)
same,growth,786-0 renal; 10 µM unless noted,109% (inactive)
same,growth,COLO 205 colon; 10 µM unless noted,105% (inactive)
same,growth,DU-145 prostate; 10 µM unless noted,109% (inactive)
same,growth,K-562 leukemia,104% (inactive)
same,growth,MALME-3M melanoma; 10 µM unless noted,102% (inactive)
same,growth,MDA-MB-231 breast; 10 µM unless noted,99% (inactive)
same,growth,RXF 393 renal; 10 µM unless noted,94.2% (inactive)
same,growth,SF-268 CNS; 10 µM unless noted,99.6% (inactive)
same,growth,SF-295 CNS; 10 µM unless noted,91.9% (inactive)
same,growth,SF-539 CNS; 10 µM unless noted,95.7% (inactive)
same,growth,UACC-257 melanoma; 10 µM unless noted,111% (inactive)
same,growth,M14 melanoma; 10 µM unless noted,113% (inactive)
CC/C(=C(/c1ccc(O)cc1)c1ccc(OCCN(C)C(=O)CCOCCNC(=O)Cc2ccc3c(c2)CN([C@@H]2CCC(=O)NC2=O)C3=O)cc1)c1ccccc1,growth,NCI-H23 lung; 1 µM,98.2% (inactive)
same,growth,NCI-H23 lung; 10 µM,92.8% (inactive)
same,growth,NCI-H226 lung; 1 µM,93.9% (inactive)
same,growth,NCI-H226 lung; 10 µM,47% (inactive)
same,growth,NCI-H322M lung; 1 µM,88.1% (inactive)
same,growth,NCI-H322M lung; 10 µM,67% (inactive)
same,growth,HOP-62 NSCLC; 1 µM,82.5% (inactive)
same,growth,HOP-62 NSCLC; 10 µM,52.3% (inactive)
same,growth,HOP-92 NSCLC; 1 µM,22.2% (inactive)
same,growth,HOP-92 NSCLC; 10 µM,20.8% (inactive)
same,growth,NCI-H522 lung; 1 µM,92% (inactive)
same,growth,NCI-H522 lung; 10 µM,91.2% (inactive)
same,growth,A549/ATCC NSCLC; 1 µM,93.1% (inactive)
same,growth,A549/ATCC NSCLC; 10 µM,87.8% (inactive)
same,growth,786-0 renal; 1 µM,97.2% (inactive)
same,growth,786-0 renal; 10 µM,84.2% (inactive)
same,growth,COLO 205 colon; 1 µM,102% (inactive)
same,growth,COLO 205 colon; 10 µM,62.3% (inactive)
same,growth,DU-145 prostate; 1 µM,109% (inactive)
same,growth,DU-145 prostate; 10 µM,101% (inactive)
same,growth,MALME-3M melanoma; 1 µM,42.7% (inactive)
same,growth,MALME-3M melanoma; 10 µM,13.3% (inactive)
same,growth,MDA-MB-231 breast; 1 µM,11% (inactive)
same,growth,MDA-MB-231 breast; 10 µM,-5.68% (active)
same,growth,RXF 393 renal; 1 µM,104% (inactive)
same,growth,RXF 393 renal; 10 µM,93.8% (inactive)
same,growth,SF-268 CNS; 1 µM,96.5% (inactive)
same,growth,SF-268 CNS; 10 µM,72.6% (inactive)
same,growth,SF-295 CNS; 1 µM,103% (inactive)
same,growth,SF-295 CNS; 10 µM,94.7% (inactive)
same,growth,SF-539 CNS; 1 µM,87.9% (inactive)
same,growth,SF-539 CNS; 10 µM,78.4% (inactive)
same,growth,UACC-257 melanoma; 1 µM,91% (inactive)
same,growth,UACC-257 melanoma; 10 µM,96.1% (inactive)
same,growth,M14 melanoma; 1 µM,92.2% (inactive)
same,growth,M14 melanoma; 10 µM,65% (inactive)
Cc1nn(-c2ccccc2)c2nc(C)n(CC(=O)N/N=C/c3cccc([N+](=O)[O-])c3)c(=O)c12,growth,NCI-H23 lung; 10 µM unless noted,102% (inactive)
same,growth,NCI-H226 lung; 10 µM unless noted,100% (inactive)
same,growth,NCI-H322M lung; 10 µM unless noted,98.1% (inactive)
same,growth,HOP-62 NSCLC; 10 µM unless noted,96.1% (inactive)
same,growth,NCI-H460 lung,106% (inactive)
same,growth,HOP-92 NSCLC; 10 µM unless noted,91.9% (inactive)
same,growth,NCI-H522 lung; 10 µM unless noted,92.7% (inactive)
same,growth,A549/ATCC NSCLC; 10 µM unless noted,91.9% (inactive)
same,growth,786-0 renal; 10 µM unless noted,84% (inactive)
same,growth,COLO 205 colon; 10 µM unless noted,120% (inactive)
same,growth,DU-145 prostate; 10 µM unless noted,105% (inactive)
same,growth,K-562 leukemia,91% (inactive)
same,growth,MALME-3M melanoma; 10 µM unless noted,99% (inactive)
same,growth,MDA-MB-231 breast; 10 µM unless noted,78.5% (inactive)
same,growth,RXF 393 renal; 10 µM unless noted,84.2% (inactive)
same,growth,SF-268 CNS; 10 µM unless noted,96.5% (inactive)
same,growth,SF-295 CNS; 10 µM unless noted,101% (inactive)
same,growth,SF-539 CNS; 10 µM unless noted,95.3% (inactive)
same,growth,UACC-257 melanoma; 10 µM unless noted,101% (inactive)
same,growth,M14 melanoma; 10 µM unless noted,107% (inactive)
CN1C(=O)/C(=C/c2ccco2)S/C1=N/c1nccs1,growth,NCI-H23 lung; 10 µM unless noted,97.3% (inactive)
same,growth,NCI-H226 lung; 10 µM unless noted,113% (inactive)
same,growth,NCI-H322M lung; 10 µM unless noted,94.3% (inactive)
same,growth,HOP-62 NSCLC; 10 µM unless noted,108% (inactive)
same,growth,NCI-H460 lung,103% (inactive)
same,growth,HOP-92 NSCLC; 10 µM unless noted,114% (inactive)
same,growth,NCI-H522 lung; 10 µM unless noted,100% (inactive)
same,growth,A549/ATCC NSCLC; 10 µM unless noted,107% (inactive)
same,growth,786-0 renal; 10 µM unless noted,97.6% (inactive)
same,growth,COLO 205 colon; 10 µM unless noted,121% (inactive)
same,growth,DU-145 prostate; 10 µM unless noted,107% (inactive)
same,growth,K-562 leukemia,101% (inactive)
same,growth,MALME-3M melanoma; 10 µM unless noted,118% (inactive)
same,growth,MDA-MB-231 breast; 10 µM unless noted,109% (inactive)
same,growth,RXF 393 renal; 10 µM unless noted,111% (inactive)
same,growth,SF-268 CNS; 10 µM unless noted,107% (inactive)
same,growth,SF-295 CNS; 10 µM unless noted,102% (inactive)
same,growth,SF-539 CNS; 10 µM unless noted,103% (inactive)
same,growth,UACC-257 melanoma; 10 µM unless noted,117% (inactive)
same,growth,M14 melanoma; 10 µM unless noted,117% (inactive)
O=C1C=CC(=CC=C2N(Cc3ccc4ccccc4c3)c3ccccc3N2Cc2ccc3ccccc3c2)C=C1,growth,NCI-H23 lung; 10 µM unless noted,5.96% (active) and 26.9% (inactive)
same,growth,NCI-H226 lung; 10 µM unless noted,47.1% (inactive) and 48% (inactive)
same,growth,NCI-H322M lung; 10 µM unless noted,49.3% (inactive) and 59.1% (inactive)
same,growth,HOP-62 NSCLC; 10 µM unless noted,37.3% (inactive) and 45.3% (inactive)
same,growth,NCI-H460 lung,15.7% (inactive) and 10.4% (inactive)
same,growth,HOP-92 NSCLC; 10 µM unless noted,3.18% (active) and -22.2% (active)
same,growth,NCI-H522 lung; 10 µM unless noted,-12.5% (active) and 17.7% (inactive)
same,growth,A549/ATCC NSCLC; 10 µM unless noted,30.5% (inactive) and 46.4% (inactive)
same,growth,786-0 renal; 10 µM unless noted,51.2% (inactive) and 69.2% (inactive)
same,growth,COLO 205 colon; 10 µM unless noted,-29.1% (active) and 0.579% (active)
same,growth,DU-145 prostate; 10 µM unless noted,43.2% (inactive) and 32.7% (inactive)
same,growth,K-562 leukemia,13.5% (inactive) and 6.33% (active)
same,growth,MALME-3M melanoma; 10 µM unless noted,4.02% (active) and 3.15% (active)
same,growth,MDA-MB-231 breast; 10 µM unless noted,-40.7% (active) and -24.6% (active)
same,growth,RXF 393 renal; 10 µM unless noted,31.6% (inactive) and 30.9% (inactive)
same,growth,SF-268 CNS; 10 µM unless noted,67.5% (inactive) and 56.8% (inactive)
same,growth,SF-295 CNS; 10 µM unless noted,39.3% (inactive) and 58.2% (inactive)
same,growth,SF-539 CNS; 10 µM unless noted,15.5% (inactive) and 16.9% (inactive)
same,growth,UACC-257 melanoma; 10 µM unless noted,-0.845% (active) and 20.9% (inactive)
same,growth,M14 melanoma; 10 µM unless noted,20.8% (inactive) and 29.8% (inactive)
N#Cc1c(NC(=O)N2CCOCC2)n(-c2ccc(OC(F)(F)F)cc2)c2cc(F)ccc12,growth,NCI-H23 lung; 10 µM unless noted,90.7% (inactive)
same,growth,NCI-H226 lung; 10 µM unless noted,87.3% (inactive)
same,growth,NCI-H322M lung; 10 µM unless noted,108% (inactive)
same,growth,HOP-62 NSCLC; 10 µM unless noted,106% (inactive)
same,growth,NCI-H460 lung,94.5% (inactive)
same,growth,HOP-92 NSCLC; 10 µM unless noted,102% (inactive)
same,growth,NCI-H522 lung; 10 µM unless noted,78.8% (inactive)
same,growth,A549/ATCC NSCLC; 10 µM unless noted,86.3% (inactive)
same,growth,786-0 renal; 10 µM unless noted,112% (inactive)
same,growth,COLO 205 colon; 10 µM unless noted,108% (inactive)
same,growth,DU-145 prostate; 10 µM unless noted,100% (inactive)
same,growth,K-562 leukemia,8.91% (active)
same,growth,MALME-3M melanoma; 10 µM unless noted,94.5% (inactive)
same,growth,MDA-MB-231 breast; 10 µM unless noted,73.7% (inactive)
same,growth,RXF 393 renal; 10 µM unless noted,95.2% (inactive)
same,growth,SF-268 CNS; 10 µM unless noted,114% (inactive)
same,growth,SF-295 CNS; 10 µM unless noted,87.7% (inactive)
same,growth,SF-539 CNS; 10 µM unless noted,87.7% (inactive)
same,growth,UACC-257 melanoma; 10 µM unless noted,102% (inactive)
same,growth,M14 melanoma; 10 µM unless noted,96.7% (inactive)
CC1=C(C(=O)OCc2ccccc2)C(c2cccc3ccccc23)n2c(nc3ccccc32)N1 (stereo unspecified),growth,NCI-H23 lung; 10 µM unless noted,46.4% (inactive)
same,growth,NCI-H226 lung; 10 µM unless noted,19.4% (inactive)
same,growth,NCI-H322M lung; 10 µM unless noted,36.6% (inactive)
same,growth,HOP-62 NSCLC; 10 µM unless noted,38.3% (inactive)
same,growth,NCI-H460 lung,9.99% (active)
same,growth,HOP-92 NSCLC; 10 µM unless noted,64.6% (inactive)
same,growth,NCI-H522 lung; 10 µM unless noted,-42.2% (active)
same,growth,A549/ATCC NSCLC; 10 µM unless noted,33.9% (inactive)
same,growth,786-0 renal; 10 µM unless noted,30.3% (inactive)
same,growth,COLO 205 colon; 10 µM unless noted,13.9% (inactive)
same,growth,DU-145 prostate; 10 µM unless noted,28.9% (inactive)
same,growth,K-562 leukemia,11.7% (inactive)
same,growth,MALME-3M melanoma; 10 µM unless noted,16.8% (inactive)
same,growth,MDA-MB-231 breast; 10 µM unless noted,37.9% (inactive)
same,growth,RXF 393 renal; 10 µM unless noted,0.534% (active)
same,growth,SF-268 CNS; 10 µM unless noted,44.9% (inactive)
same,growth,SF-295 CNS; 10 µM unless noted,10.5% (inactive)
same,growth,SF-539 CNS; 10 µM unless noted,11.8% (inactive)
same,growth,UACC-257 melanoma; 10 µM unless noted,40.7% (inactive)
same,growth,M14 melanoma; 10 µM unless noted,23.9% (inactive)

# From PubChem BioAssay (NCI)
